Consider eight sequences from paper PMC7862700, “An all-to-all approach to the identification of sequence-specific readers for epigenetic DNA modifications on cytosine”.

Holding throughout (assay): DAPPL (digital affinity profiling via proximity ligation, sequencing); 10 mM Tris-HCl pH 7.5, 50 mM NaCl, 1 mM DTT, 4% glycerol, room temperature, 30 min; GST-TFs on glutathione beads, 16-mer random dsDNA library, 0.1% formaldehyde crosslink after washing; high values mean tight binding
Holding throughout (settings): protein: recombinant; tags: N-terminal GST; dsDNA, one strand shown

The target in one experiment is T1, FLI1 (Homo sapiens, UniProt Q01543 1-452).
T1 sequence: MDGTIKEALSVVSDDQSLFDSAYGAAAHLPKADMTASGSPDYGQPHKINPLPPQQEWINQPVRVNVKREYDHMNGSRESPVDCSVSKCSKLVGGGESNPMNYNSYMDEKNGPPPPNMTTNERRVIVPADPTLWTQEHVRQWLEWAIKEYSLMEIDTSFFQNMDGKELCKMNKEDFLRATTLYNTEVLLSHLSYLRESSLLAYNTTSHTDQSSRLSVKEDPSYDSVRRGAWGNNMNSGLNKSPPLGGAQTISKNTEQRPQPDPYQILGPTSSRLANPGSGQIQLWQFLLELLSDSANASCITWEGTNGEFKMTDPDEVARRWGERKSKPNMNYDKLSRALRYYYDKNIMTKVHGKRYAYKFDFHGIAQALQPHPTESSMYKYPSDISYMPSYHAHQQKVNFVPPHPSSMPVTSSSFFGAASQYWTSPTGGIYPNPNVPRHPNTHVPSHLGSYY
An outline of the steps:
(§1)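 Pools of DNA-barcoded human transcription factors, expressed in yeast as GST fusions on glutathione beads and combined with a tag-only sample, were incubated with 200 nmole of a 16-mer random double-stranded DNA library. Incubation took 30 min at room temperature in Tris/NaCl/DTT/glycerol buffer and was followed by washing, 0.1% formaldehyde crosslinking, proximity ligation (BsaI/T4 ligase, 1 h, 37 °C), PCR amplification and sequencing on an Illumina NextSeq500. Binding signal is the ratio of a hexamer's read frequency for a factor to its frequency for the tag-only sample.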

The target in another experiment is T2, ELK1 (Homo sapiens, UniProt P19419 1-428).
T2 sequence: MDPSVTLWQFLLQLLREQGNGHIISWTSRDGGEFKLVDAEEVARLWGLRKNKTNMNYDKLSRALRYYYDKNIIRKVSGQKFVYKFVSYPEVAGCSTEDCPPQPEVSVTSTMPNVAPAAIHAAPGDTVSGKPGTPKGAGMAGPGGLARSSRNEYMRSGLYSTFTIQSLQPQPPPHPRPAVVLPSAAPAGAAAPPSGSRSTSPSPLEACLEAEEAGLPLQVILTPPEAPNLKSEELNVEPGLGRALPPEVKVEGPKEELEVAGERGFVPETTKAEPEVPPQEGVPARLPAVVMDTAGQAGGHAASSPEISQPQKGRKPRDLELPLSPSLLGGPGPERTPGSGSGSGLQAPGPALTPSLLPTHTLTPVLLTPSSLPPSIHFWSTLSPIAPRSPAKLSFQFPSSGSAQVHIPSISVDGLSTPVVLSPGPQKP
An outline of the steps:
as §1

A further experiment concerns the target T3, GABPA (Homo sapiens, UniProt Q06546 1-454).
T3 sequence: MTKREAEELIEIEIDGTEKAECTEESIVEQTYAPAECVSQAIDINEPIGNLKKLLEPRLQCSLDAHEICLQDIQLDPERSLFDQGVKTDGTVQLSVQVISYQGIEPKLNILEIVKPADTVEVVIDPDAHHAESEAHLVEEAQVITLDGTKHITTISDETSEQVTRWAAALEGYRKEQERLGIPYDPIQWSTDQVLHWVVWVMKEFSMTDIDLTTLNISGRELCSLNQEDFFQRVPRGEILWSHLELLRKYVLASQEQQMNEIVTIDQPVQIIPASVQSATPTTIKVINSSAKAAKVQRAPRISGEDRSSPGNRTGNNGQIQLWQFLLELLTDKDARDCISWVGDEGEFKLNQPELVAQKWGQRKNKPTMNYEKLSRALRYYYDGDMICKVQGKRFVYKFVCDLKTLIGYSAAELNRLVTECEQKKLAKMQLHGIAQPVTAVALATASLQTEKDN
An outline of the steps:
as §1

Another experiment has as its target T4, ERG (Homo sapiens, UniProt P11308 1-479).
T4 sequence: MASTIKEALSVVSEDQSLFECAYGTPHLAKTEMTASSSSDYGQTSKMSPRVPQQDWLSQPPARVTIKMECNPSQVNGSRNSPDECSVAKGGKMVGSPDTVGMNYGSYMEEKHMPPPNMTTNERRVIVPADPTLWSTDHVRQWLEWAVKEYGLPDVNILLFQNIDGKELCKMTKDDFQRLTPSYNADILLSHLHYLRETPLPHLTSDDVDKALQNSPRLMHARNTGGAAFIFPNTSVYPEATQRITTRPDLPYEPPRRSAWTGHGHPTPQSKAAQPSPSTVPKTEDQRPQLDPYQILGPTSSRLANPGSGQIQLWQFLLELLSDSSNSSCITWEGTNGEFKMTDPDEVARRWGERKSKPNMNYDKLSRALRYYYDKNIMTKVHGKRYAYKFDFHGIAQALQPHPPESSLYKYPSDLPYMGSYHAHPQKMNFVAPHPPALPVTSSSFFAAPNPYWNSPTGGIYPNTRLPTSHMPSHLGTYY
The method, boiled down:
as §1

The target in the next experiment is ELF1 (Homo sapiens, UniProt P32519 1-619). An outline of the steps:
as §1

The target in the next experiment is T5, EHF (Homo sapiens, UniProt Q9NZC4 1-300).
T5 sequence: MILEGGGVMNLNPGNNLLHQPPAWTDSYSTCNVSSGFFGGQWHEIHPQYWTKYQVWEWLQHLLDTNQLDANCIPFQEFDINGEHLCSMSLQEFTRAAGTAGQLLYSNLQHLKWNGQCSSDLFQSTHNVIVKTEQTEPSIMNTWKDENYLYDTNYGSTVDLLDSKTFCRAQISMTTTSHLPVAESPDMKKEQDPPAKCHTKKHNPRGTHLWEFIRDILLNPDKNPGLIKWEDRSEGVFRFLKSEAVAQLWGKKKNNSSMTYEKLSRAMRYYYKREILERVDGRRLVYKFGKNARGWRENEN
An outline of the steps:
as §1

The target in the next experiment is SPI1 (Homo sapiens, UniProt P17947 1-270). The method, boiled down: as §1
For a further experiment, the target named is SPIB (Homo sapiens, UniProt Q01892 1-262). An outline of the steps:
as §1

In the next experiment the target is T6, ELK3 (Homo sapiens, UniProt P41970 1-407).
T6 sequence: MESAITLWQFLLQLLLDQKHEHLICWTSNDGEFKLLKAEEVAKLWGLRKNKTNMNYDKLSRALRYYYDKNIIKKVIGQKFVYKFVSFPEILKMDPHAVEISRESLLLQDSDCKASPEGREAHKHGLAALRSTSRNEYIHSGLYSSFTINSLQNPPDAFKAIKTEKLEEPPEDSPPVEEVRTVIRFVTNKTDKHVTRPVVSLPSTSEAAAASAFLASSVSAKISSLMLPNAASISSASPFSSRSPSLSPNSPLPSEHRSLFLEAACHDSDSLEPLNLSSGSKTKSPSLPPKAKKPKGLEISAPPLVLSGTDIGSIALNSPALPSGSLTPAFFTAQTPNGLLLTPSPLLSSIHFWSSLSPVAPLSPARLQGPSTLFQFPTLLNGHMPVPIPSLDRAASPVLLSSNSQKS
An outline of the steps: as §1

Sequence of SPIB (Q01892 whole entry): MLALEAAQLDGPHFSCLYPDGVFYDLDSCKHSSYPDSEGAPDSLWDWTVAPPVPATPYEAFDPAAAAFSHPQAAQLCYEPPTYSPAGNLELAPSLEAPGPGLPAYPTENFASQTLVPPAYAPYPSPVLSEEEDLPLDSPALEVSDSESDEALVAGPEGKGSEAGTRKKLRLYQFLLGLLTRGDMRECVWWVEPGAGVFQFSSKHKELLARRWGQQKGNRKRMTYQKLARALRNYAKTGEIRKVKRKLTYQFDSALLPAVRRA
Sequence of ELF1 (P32519 whole entry): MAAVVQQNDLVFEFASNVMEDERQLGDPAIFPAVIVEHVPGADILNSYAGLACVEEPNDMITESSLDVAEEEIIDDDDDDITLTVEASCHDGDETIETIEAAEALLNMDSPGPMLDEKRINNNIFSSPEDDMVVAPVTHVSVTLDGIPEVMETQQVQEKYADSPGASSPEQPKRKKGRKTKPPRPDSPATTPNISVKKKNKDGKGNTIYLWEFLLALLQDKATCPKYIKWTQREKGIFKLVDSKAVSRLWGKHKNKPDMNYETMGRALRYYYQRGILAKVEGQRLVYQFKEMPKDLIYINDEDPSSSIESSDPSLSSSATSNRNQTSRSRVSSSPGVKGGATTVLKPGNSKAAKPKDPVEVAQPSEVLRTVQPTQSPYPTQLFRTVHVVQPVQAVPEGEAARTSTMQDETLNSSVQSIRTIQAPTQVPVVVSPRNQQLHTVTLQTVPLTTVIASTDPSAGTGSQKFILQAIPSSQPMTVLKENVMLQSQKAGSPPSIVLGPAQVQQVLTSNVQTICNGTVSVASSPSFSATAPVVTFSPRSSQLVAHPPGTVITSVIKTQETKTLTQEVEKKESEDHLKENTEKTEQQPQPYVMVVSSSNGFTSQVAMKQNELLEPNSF

ATTATA: the binding signal in the experiment with FLI1 is 1.24 fold enrichment (6-mer frequency, TF over GST control); with ELK1 it was 1.32 fold enrichment (6-mer frequency, TF over GST control); in the experiment with GABPA, 1.21 fold enrichment (6-mer frequency, TF over GST control); in the experiment with ERG, 1.25 fold enrichment (6-mer frequency, TF over GST control); with ELF1, 1.31 fold enrichment (6-mer frequency, TF over GST control); with EHF it was 1.29 fold enrichment (6-mer frequency, TF over GST control). Moreover, the binding signal is 1.2 fold enrichment (6-mer frequency, TF over GST control) with SPI1; 1.37 fold enrichment (6-mer frequency, TF over GST control) with SPIB; 1.28 fold enrichment (6-mer frequency, TF over GST control) with ELK3.

On to CCTACT, for which the binding signal in the experiment with FLI1 was 1.73 fold enrichment (6-mer frequency, TF over GST control); in the experiment with ELK1, 1.61 fold enrichment (6-mer frequency, TF over GST control); with GABPA, 1.53 fold enrichment (6-mer frequency, TF over GST control); with ERG, 1.54 fold enrichment (6-mer frequency, TF over GST control); in the experiment with ELF1 it was 1.73 fold enrichment (6-mer frequency, TF over GST control); with EHF, 1.69 fold enrichment (6-mer frequency, TF over GST control). In addition, the binding signal with SPI1 was 1.77 fold enrichment (6-mer frequency, TF over GST control); in the experiment with SPIB it was 1.76 fold enrichment (6-mer frequency, TF over GST control); with ELK3, 1.55 fold enrichment (6-mer frequency, TF over GST control).

In the case of TGAATT, the binding signal with FLI1 was 1.15 fold enrichment (6-mer frequency, TF over GST control); with ELK1, 1.09 fold enrichment (6-mer frequency, TF over GST control); with GABPA, 1.19 fold enrichment (6-mer frequency, TF over GST control); with ERG, 1.17 fold enrichment (6-mer frequency, TF over GST control); in the experiment with ELF1 it was 1.1 fold enrichment (6-mer frequency, TF over GST control); with EHF, 1.17 fold enrichment (6-mer frequency, TF over GST control). For the same sequence, the binding signal in the experiment with SPI1 was 1.22 fold enrichment (6-mer frequency, TF over GST control); in the experiment with SPIB it was 1.19 fold enrichment (6-mer frequency, TF over GST control); in the experiment with ELK3, 1.06 fold enrichment (6-mer frequency, TF over GST control).

Regarding TTTTAT, the binding signal with FLI1 is 1.4 fold enrichment (6-mer frequency, TF over GST control); with ELK1, 1.16 fold enrichment (6-mer frequency, TF over GST control); with GABPA it was 1.42 fold enrichment (6-mer frequency, TF over GST control); with ERG, 1.3 fold enrichment (6-mer frequency, TF over GST control); in the experiment with ELF1, 1.17 fold enrichment (6-mer frequency, TF over GST control); with EHF, 1.44 fold enrichment (6-mer frequency, TF over GST control). The binding signal with SPI1 is 1.44 fold enrichment (6-mer frequency, TF over GST control); in the experiment with SPIB it was 1.37 fold enrichment (6-mer frequency, TF over GST control); in the experiment with ELK3, 1.34 fold enrichment (6-mer frequency, TF over GST control).

For ATTGGT, the binding signal was 1.31 fold enrichment (6-mer frequency, TF over GST control) with FLI1; 1.34 fold enrichment (6-mer frequency, TF over GST control) with ELK1; 1.14 fold enrichment (6-mer frequency, TF over GST control) in the experiment with GABPA; 1.19 fold enrichment (6-mer frequency, TF over GST control) with ERG; 1.22 fold enrichment (6-mer frequency, TF over GST control) with ELF1; 1.28 fold enrichment (6-mer frequency, TF over GST control) with EHF. Besides, the binding signal in the experiment with SPI1 is 1.25 fold enrichment (6-mer frequency, TF over GST control); in the experiment with SPIB it was 1.33 fold enrichment (6-mer frequency, TF over GST control); in the experiment with ELK3, 1.33 fold enrichment (6-mer frequency, TF over GST control).

In the case of GACCTT, the binding signal in the experiment with FLI1 was 1.65 fold enrichment (6-mer frequency, TF over GST control); with ELK1 it was 1.68 fold enrichment (6-mer frequency, TF over GST control); with GABPA, 1.65 fold enrichment (6-mer frequency, TF over GST control); in the experiment with ERG it was 1.46 fold enrichment (6-mer frequency, TF over GST control); with ELF1 it was 1.58 fold enrichment (6-mer frequency, TF over GST control); with EHF, 1.46 fold enrichment (6-mer frequency, TF over GST control). For the same sequence, the binding signal with SPI1 is 1.47 fold enrichment (6-mer frequency, TF over GST control); in the experiment with SPIB, 1.51 fold enrichment (6-mer frequency, TF over GST control); with ELK3 it was 1.55 fold enrichment (6-mer frequency, TF over GST control).

As for TCAACC, the binding signal with FLI1 was 1.23 fold enrichment (6-mer frequency, TF over GST control); with ELK1, 1.24 fold enrichment (6-mer frequency, TF over GST control); with GABPA, 1.22 fold enrichment (6-mer frequency, TF over GST control); with ERG, 1.14 fold enrichment (6-mer frequency, TF over GST control); with ELF1, 1.16 fold enrichment (6-mer frequency, TF over GST control); with EHF, 1.15 fold enrichment (6-mer frequency, TF over GST control). In addition, the binding signal in the experiment with SPI1 was 1.16 fold enrichment (6-mer frequency, TF over GST control); with SPIB, 1.17 fold enrichment (6-mer frequency, TF over GST control); with ELK3, 1.32 fold enrichment (6-mer frequency, TF over GST control).

Take TTACAG: the binding signal with FLI1 is 1.19 fold enrichment (6-mer frequency, TF over GST control); with ELK1, 1.18 fold enrichment (6-mer frequency, TF over GST control); in the experiment with GABPA, 1.15 fold enrichment (6-mer frequency, TF over GST control); with ERG, 1.17 fold enrichment (6-mer frequency, TF over GST control); in the experiment with ELF1, 1.22 fold enrichment (6-mer frequency, TF over GST control); with EHF it was 1.13 fold enrichment (6-mer frequency, TF over GST control). The binding signal was 1.11 fold enrichment (6-mer frequency, TF over GST control) in the experiment with SPI1; 1.29 fold enrichment (6-mer frequency, TF over GST control) with SPIB; 1.17 fold enrichment (6-mer frequency, TF over GST control) in the experiment with ELK3.
